Test results from PubChem BioAssay (EPA / NIEHS).
Results filed as inconclusive are left out. Calls of active or inactive are those of the source. Rule for the calls, unless noted: active = hit-call score of the fitted dose curve at least 0.9, where 1 is the maximum; inactive = score below 0.9.

Key:
[1] = target: Nucleoli Translocation, AR (gene 367) (UniProt P10275); assay: UPITT_HCI_U2OS_AR_TIF2_Nucleoli_Agonist: University of Pittsburgh U2OS Androgen Receptor-Transcriptional Intermediary Factor 2 (AR-TIF2) Agonism High Content Imaging Assay for Nucleoli Translocation (AID 2283998; active = hit-call score of the fitted dose curve at least 0.9, where 1 is the maximum)
In short: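 RFP-AR / GFP-TIF2 cells; cpds diluted in serum-free medium; single-point screen 20 uM final (0.2% DMSO), actives confirmed in triplicate; conc-response 0.195–50 uM final (0.5% DMSO). Readout: nucleolar red fluorescence, positive direction vs DMSO.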

[2] = target: Ratio of Nucleoli Translocation and Cytoplasm, AR (gene 367) (UniProt P10275); assay: UPITT_HCI_U2OS_AR_TIF2_Nucleoli_Cytoplasm_Ratio_Agonist: University of Pittsburgh U2OS Androgen Receptor-Transcriptional Intermediary Factor 2 (AR-TIF2) Agonism High Content Imaging Assay for Ratio of Nucleoli Translocation and Cytoplasm (AID 2284000; active = hit-call score of the fitted dose curve at least 0.9, where 1 is the maximum;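 note: hits raise the red nucleolar to cytoplasm ratio above vehicle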)
In short: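 Read-out first: nucleolar-to-cytoplasm ratio of red (AR-RFP) signal, quantified by high-content imaging in U2OS cells co-expressing TIF2-GFP. Activity is scored as signal increase over DMSO. Single-point screening used 20 uM final (0.2% DMSO).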

[3] = target: Nucleoli Translocation, AR (gene 367) (UniProt P10275); assay: UPITT_HCI_U2OS_AR_TIF2_Nucleoli_Antagonist: University of Pittsburgh U2OS Androgen Receptor-Transcriptional Intermediary Factor 2 (AR-TIF2) Antagonism High Content Imaging Assay for Nucleoli Translocation (AID 2283997; active = hit-call score of the fitted dose curve at least 0.9, where 1 is the maximum)
In short: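 Measured quantity was AR-RFP fluorescence localized to nucleoli in engineered U2OS cells also bearing TIF2-GFP, acquired on automated high-content imagers. Primary testing used 20 uM compound; actives were confirmed in triplicate wells.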

[4] = target: Ratio of Nucleoli Translocation and Cytoplasm, AR (gene 367) (UniProt P10275); assay: UPITT_HCI_U2OS_AR_TIF2_Nucleoli_Cytoplasm_Ratio_Antagonist: University of Pittsburgh U2OS Androgen Receptor-Transcriptional Intermediary Factor 2 (AR-TIF2) Antagonism High Content Imaging Assay for Ratio of Nucleoli Translocation and Cytoplasm (AID 2283999; active = hit-call score of the fitted dose curve at least 0.9, where 1 is the maximum;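 note: antagonists lower the DHT-driven ratio of nucleolar to cytoplasmic red signal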)
In short: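 Human osteosarcoma U2OS line, AR fused to RFP, coactivator TIF2 fused to GFP. Cpds 20 uM final, 0.2% DMSO (screen); 0.195–50 uM final, 0.5% DMSO (CRC). Endpoint: nucleoli/cytoplasm red signal ratio, DHT as baseline, loss-of-signal antagonist mode.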

[5] = CCTE_Harrill_HTTr_Viability_MCF7: CCTE's 6-hour Cell Viability Assessment for the High-Throughput Transcriptomics (HTTr) Platform, in MCF-7 cells cultured in DMEM + 10% fetal bovine serum, Harrill Lab (AID 2284010)
In short: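 Cells were dosed with chemicals in an eight-point dilution series, imaged 6 hours later for propidium iodide uptake, and the endpoint was analyzed by bidirectional fitting against DMSO as negative control.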

[6] = CCTE_Harrill_HTTr_Apoptosis_MCF7: CCTE's 6-hour Apoptosis Assessment for the High-Throughput Transcriptomics (HTTr) Platform, in MCF-7 cells cultured in DMEM + 10% fetal bovine serum, Harrill Lab (AID 2284011)
In short: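 Read-out: CellEvent Caspase 3/7 Green signal by high content imaging, gain-of-signal indicating apoptosis. MCF-7 cells, DMEM + 10% FBS, eight-point dilution series, 6 h exposure. Curves fitted bidirectionally relative to DMSO negative control.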

[7] = CCTE_Shafer_MEA_acute_firing_rate_mean: CCTE's Neural Acute Assay for Mean Firing Rate, Shafer Lab (AID 2284009);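 note: analyzed for loss of signal so actives lower firing rate relative to DMSO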
In short: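 Percent change in well-mean firing rate was derived from extracellular spikes detected at 8x rms noise (300-5000 Hz band-pass) before and after a 40-min compound exposure. Cultures were primary rat cortical neurons, tested at 0.03-40 uM.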

[8] = CCTE_Shafer_MEA_acute_burst_number: CCTE's Neural Acute Assay for Single-Electrode Bursts, Shafer Lab (AID 2284013)
In short: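 Spontaneous network activity of primary rat cortical neurons was recorded extracellularly on microelectrode arrays at 37 C, with 40-min periods before and during exposure to 0.03-40 uM compound on DIV 13 or 15.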

[9] = CCTE_Shafer_MEA_acute_burst_duration_mean: CCTE's Neural Acute Assay for Mean Burst Duration, Shafer Lab (AID 2284014);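 note: hits are decreases in mean burst duration relative to DMSO controls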
In short: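 Read-out is the per-well percent change in mean burst duration (first to last spike within a single-electrode burst) between 40-min recordings before and after compound. Cultures were primary rat cortical neurons on MEAs, dosed at 0.03-40 uM on DIV 13 or 15.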

[10] = CCTE_Shafer_MEA_acute_per_burst_spike_number_mean: CCTE's Neural Acute Assay for Average Number of Spikes Per Burst, Shafer Lab (AID 2284015);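 note: hits are decreases in mean spikes per burst versus baseline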
In short: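 Read-out: percent change in mean spikes per burst, each well's post-exposure 40-min recording versus its own 40-min baseline. Rat cortical cultures, DIV 13 or 15, compounds 0.03-40 uM; DMSO is negative control, loss-of-signal fitting.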

[11] = CCTE_Shafer_MEA_acute_interburst_interval_mean: CCTE's Neural Acute Assay for Mean Interburst Interval, Shafer Lab (AID 2284016);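 note: percent change of mean interburst interval versus each well's own pre-dose baseline; curves fitted for decrease in interburst interval relative to DMSO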
In short: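 Rat cortical cultures, DIV 13/15; 20 min equilibration, 40 min baseline, compound 0.03-40 uM, 40 min re-recording, 37 C. Spikes detected at 8x rms noise (300-5000 Hz band-pass). Endpoint: % change in interburst interval, fitted in loss direction vs DMSO.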

[12] = CCTE_Shafer_MEA_acute_burst_percentage_mean: CCTE's Neural Acute Assay for Percentage of Spikes in a Burst, Shafer Lab (AID 2284017);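 for AC50: curve fitted for loss of signal so potency reflects decreased burst percentage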
In short: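 Rat cortical cultures, DIV 13/15, 37 C. Spikes detected at 8x rms noise (300-5000 Hz band-pass). Burst spikes/total spikes averaged across electrodes per well; % change post- vs pre-treatment (40 min each), loss-of-signal fit vs DMSO.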

[13] = CCTE_Shafer_MEA_acute_burst_percentage_std: CCTE's Neural Acute Assay for Standard Deviation of Burst Percentage, Shafer Lab (AID 2284018);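 note: fitted in the negative direction so actives lower burst percentage SD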
In short: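 Value is percent change from baseline in the across-electrode SD of spikes-in-bursts percentage, wells with >/= 10 active electrodes. Acute 40-min exposure to 0.03-40 uM on DIV 13 or 15 rat cortical cultures, recorded at 37 C after 40-min baseline.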

[14] = CCTE_Shafer_MEA_acute_per_network_burst_spike_number_mean: CCTE's Neural Acute Assay for Average Number of Spikes in a Network Burst, Shafer Lab (AID 2284019)
In short: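 Read-out is mean spike count per network burst, taken as percent change between a 40-min pre-exposure and a 40-min post-exposure recording per well. Rat primary cortical neurons on MEAs at 37 C, DIV 13 or 15; compounds at 0.03-40 uM.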

[15] = target: Retinoic acid receptor RXR-alpha (Homo sapiens) (UniProt P19793); assay: TOX21_TR_RXR_BLA_Antagonist_Followup_ratio: Tox21 Thyroid Hormone Receptor beta Retinoid X Receptor alpha (RXRa) Antagonism Beta-lactamase (BLA) Follow-Up Assay, Ratio (AID 2283972; active = hit-call score of the fitted dose curve at least 0.9, where 1 is the maximum)
In short: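 Beta-lactamase reporter readout as cleaved/uncleaved substrate ratio (460:530 nm) after 2 h substrate loading at room temperature. GAL4-RXRa bla HEK293T cells were exposed 16 h at 37C to 11-point compound series; loss of signal scored against DMSO baseline.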

[16] = TOX21_TR_RXR_BLA_Antagonist_Followup_viability: Viability Assessment in the Tox21 Thyroid Hormone Receptor beta Retinoid X Receptor alpha (RXRa) Antagonism Beta-lactamase (BLA) Follow-Up Assay (AID 2283979; active = hit-call score of the fitted dose curve at least 0.9, where 1 is the maximum)
In short: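 Follow-up compounds (11 concentrations, triplicate) were incubated 16 h at 37C/5% CO2 with HEK293T RXRa-bla cells seeded at 2,500/well in charcoal-stripped-serum medium. ATP content by CellTiter-Glo luminescence gave viability; curves fitted in both directions against DMSO.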

[17] = system: DIO1 (gene 1733); assay: CCTE_GLTED_hDIO1: CCTE's human Deiodinase 1 (DIO1) Inhibition Assay, Great Lakes Toxicology and Ecology Division (GLTED) Lab (AID 2283987; active = hit-call score of the fitted dose curve at least 0.9, where 1 is the maximum;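 note: isolated human DIO1 enzyme in a cell-free setup rather than cells; enzyme activity read as free iodide liberated from substrate via Sandell-Kolthoff colorimetry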)
In short: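 Steps: human DIO1 enzyme plus test chemical, 3 h incubation; free iodide then quantified in a second Sandell-Kolthoff step by absorbance. DMSO served as negative control and baseline.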

Measured: AC50

Chain of Ratio of Nucleoli Translocation and Cytoplasm, AR (gene 367) (P10275 whole entry, looked up, the tested form may be a part): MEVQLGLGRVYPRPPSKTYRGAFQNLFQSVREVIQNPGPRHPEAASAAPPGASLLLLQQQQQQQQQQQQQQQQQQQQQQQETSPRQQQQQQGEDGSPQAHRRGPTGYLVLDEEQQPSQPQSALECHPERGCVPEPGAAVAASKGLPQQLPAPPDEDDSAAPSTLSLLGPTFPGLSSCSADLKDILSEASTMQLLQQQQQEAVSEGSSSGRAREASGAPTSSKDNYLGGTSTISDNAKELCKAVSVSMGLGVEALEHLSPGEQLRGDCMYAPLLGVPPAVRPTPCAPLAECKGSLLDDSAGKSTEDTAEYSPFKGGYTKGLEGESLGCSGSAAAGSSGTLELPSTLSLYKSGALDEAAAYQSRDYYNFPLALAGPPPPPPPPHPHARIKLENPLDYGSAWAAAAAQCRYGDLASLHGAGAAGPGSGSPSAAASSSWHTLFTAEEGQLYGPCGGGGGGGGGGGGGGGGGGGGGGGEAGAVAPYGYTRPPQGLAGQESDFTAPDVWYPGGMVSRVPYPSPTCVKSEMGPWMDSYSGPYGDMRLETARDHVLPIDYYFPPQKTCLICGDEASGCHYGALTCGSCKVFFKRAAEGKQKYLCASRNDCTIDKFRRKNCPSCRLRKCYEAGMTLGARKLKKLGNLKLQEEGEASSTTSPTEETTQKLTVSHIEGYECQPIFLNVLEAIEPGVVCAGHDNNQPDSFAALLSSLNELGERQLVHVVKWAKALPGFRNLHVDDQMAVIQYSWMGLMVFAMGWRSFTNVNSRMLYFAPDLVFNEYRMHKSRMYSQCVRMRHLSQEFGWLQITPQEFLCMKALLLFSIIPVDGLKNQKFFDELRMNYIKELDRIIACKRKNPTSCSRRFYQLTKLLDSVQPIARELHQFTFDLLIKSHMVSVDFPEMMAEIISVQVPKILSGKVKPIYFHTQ
Chain of Nucleoli Translocation, AR (gene 367) (P10275 whole entry, looked up): as the sequence (P10275 whole entry, looked up, the tested form may be a part) above
Chain of Retinoic acid receptor RXR-alpha (Homo sapiens) (P19793 whole entry, looked up, the tested form may be a part): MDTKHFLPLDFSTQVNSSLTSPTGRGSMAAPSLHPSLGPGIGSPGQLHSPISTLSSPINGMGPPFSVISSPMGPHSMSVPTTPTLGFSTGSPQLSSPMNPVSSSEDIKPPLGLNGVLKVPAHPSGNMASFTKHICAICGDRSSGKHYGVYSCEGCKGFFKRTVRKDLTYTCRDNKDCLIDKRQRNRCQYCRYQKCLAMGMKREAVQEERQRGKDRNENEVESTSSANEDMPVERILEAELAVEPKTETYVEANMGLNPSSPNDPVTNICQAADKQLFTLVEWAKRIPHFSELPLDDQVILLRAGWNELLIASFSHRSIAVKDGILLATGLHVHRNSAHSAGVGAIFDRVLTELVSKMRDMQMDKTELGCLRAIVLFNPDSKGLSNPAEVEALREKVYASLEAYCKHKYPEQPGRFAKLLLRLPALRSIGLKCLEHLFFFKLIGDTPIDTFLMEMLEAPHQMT

CCCCCCCCCCCCCC(=O)OCC(O)CO (stereo not given)
inactive: [1] | [2]

CC(C=O)Cc1ccc(C(C)(C)C)cc1 (stereo not given)
inactive: [3] | [1] | [4] | [2] | [5] | [6]

O=CN1CCOCC1
inactive: [7] | [8] | [9] | [10] | [11] | [12] | [13] | [14]

C=CC(C)(O)CCC=C(C)C (stereo not given)
inactive: [7] | [5] | [6] | [8] | [9] | [10] | [12] | [13] | [14]
active: [11] 15000 nM

Oc1c(Cl)cc(Cl)c(Cl)c1Cc1c(O)c(Cl)cc(Cl)c1Cl
inactive: [15] | [5] | [6] | [8] | [9] | [13] | [14]
active: [16] 33300 nM | [7] 266 nM | [10] 155 nM | [11] 122 nM | [12] 163 nM

C=C1CC[C@H](O)C/C1=C/C=C1\CCC[C@]2(C)[C@@H]([C@H](C)/C=C/[C@H](C)C(C)C)CC[C@@H]12
active: [17] 19800 nM
inactive: [5] | [6]

Nc1ccccc1[N+](=O)[O-]
inactive: [5] | [6]

ON=C1CCCCC1
inactive: [5] | [6]

Nc1ccn([C@H]2CS[C@@H](CO)O2)c(=O)n1
inactive: [5] | [6]

CN(C)C(=S)SC(=S)N(C)C
inactive: [7] | [8] | [9] | [10] | [11] | [12] | [13] | [14]

CC(C)(C)CC(C)(C)c1ccc(OCCOCC[N+](C)(C)Cc2ccccc2)cc1
inactive: [5] | [6]

C1=CC2C3C=CC(C3)C2C1 (stereo not given)
inactive: [5] | [6]

c1ccc2[nH]cnc2c1
inactive: [5] | [6]

CC1(C)O[C@@H]2C[C@H]3[C@@H]4CCC5=CC(=O)C=C[C@]5(C)[C@@]4(F)[C@@H](O)C[C@]3(C)[C@]2(C(=O)CO)O1
inactive: [5] | [6]

CC=Cc1ccc(OC)c(OC)c1
inactive: [5] | [6]
